For some assays here: Potency and affinity values are given separately.

Design in all cases: scale not given: direction of the effect not stated beside the values
Assay [1] addresses Protein translocase subunit SecA (Escherichia coli (strain K12)) (UniProt P10408). The assay can be described thus: Assay to Identify E. coli SecA ATPase Inhibitors. The format is functional. The note with it: 30 µM.
For assay [2], the target named is T1, Ubiquitin-activating enzyme e1, putative (Leishmania donovani (strain BPK282A1)) (UniProt E9BSI1).
T1 sequence (whole entry): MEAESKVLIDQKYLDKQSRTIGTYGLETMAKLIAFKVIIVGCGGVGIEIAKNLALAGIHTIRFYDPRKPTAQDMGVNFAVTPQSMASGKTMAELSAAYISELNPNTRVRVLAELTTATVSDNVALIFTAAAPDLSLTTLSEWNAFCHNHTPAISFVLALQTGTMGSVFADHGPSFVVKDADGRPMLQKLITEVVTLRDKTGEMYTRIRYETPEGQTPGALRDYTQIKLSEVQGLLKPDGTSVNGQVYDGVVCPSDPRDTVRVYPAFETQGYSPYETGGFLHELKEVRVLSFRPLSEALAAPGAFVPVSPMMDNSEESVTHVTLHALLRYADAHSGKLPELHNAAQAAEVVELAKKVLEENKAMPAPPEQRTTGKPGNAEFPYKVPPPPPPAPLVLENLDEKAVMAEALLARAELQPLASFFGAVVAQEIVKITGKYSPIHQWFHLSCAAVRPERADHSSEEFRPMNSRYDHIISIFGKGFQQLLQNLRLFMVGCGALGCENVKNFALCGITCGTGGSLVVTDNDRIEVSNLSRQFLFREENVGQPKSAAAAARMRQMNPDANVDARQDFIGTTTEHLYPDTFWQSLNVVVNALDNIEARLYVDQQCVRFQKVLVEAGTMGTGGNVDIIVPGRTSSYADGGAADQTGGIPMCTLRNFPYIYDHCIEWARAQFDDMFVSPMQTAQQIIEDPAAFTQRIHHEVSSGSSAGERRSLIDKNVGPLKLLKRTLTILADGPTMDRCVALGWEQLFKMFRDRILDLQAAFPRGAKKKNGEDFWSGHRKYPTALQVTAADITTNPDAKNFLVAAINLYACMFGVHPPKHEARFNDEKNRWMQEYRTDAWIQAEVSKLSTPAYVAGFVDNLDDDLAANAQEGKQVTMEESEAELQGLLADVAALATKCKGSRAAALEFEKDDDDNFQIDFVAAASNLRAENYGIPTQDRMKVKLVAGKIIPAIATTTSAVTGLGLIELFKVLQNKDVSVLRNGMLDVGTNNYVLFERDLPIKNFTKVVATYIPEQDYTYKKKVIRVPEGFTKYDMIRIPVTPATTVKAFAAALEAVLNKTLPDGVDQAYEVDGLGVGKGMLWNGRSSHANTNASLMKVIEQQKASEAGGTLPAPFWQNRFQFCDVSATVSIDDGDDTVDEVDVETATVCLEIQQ
As to the kind of experiment: Leishmania donovani Ubiquitin Activating Enzyme (LdE1). In kind it is functional. To be noted: 30 µM.

For assay [3], the target named is AMP-activated protein kinase, AMPK (Homo sapiens) (UniProt P54646+O43741+P54619+Q9UGJ0+Q9Y478+Q13131+Q9UGI9). As to the kind of experiment: AMP-dependent Kinase enzyme assay. An in vitro enzyme assay that detects ADP turnover that is directly proportional to AMPK activity. This uses naive AMPK that is activated during the assay with MK-8722. The format is functional. To be noted: 30 µM.

Assay [4] addresses Sialic acid-binding Ig-like lectin 9 (Homo sapiens) (UniProt Q9Y336). The assay can be described thus: Hs-Siglec9 ALPHAscreen SOP 20170721. The note with it: 10 µM. Background: Bead proximity is the source of the signal in Alpha formats.
A further assay deals with Trypanosoma cruzi. The assay can be described thus: Trypanosoma cruzi phosphomannomutase and mannose-1-phosphate guanylyltransferase assay. In kind it is functional. To be noted: 10 µM.
Assay [5] deals with T2, Arginase-2, mitochondrial (Homo sapiens) (UniProt P78540).
T2 sequence (whole entry): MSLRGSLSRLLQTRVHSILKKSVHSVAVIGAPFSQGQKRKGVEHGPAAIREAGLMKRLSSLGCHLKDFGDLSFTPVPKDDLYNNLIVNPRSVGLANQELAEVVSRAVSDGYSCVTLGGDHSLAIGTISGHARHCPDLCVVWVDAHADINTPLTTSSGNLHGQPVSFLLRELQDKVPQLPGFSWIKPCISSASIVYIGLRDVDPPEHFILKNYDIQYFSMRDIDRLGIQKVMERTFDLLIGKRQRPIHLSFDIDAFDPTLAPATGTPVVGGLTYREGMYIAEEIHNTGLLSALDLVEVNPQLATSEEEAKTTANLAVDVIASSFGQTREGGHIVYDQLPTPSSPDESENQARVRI
The assay can be described thus: in vitro enzyme assay to detect the production of urea directly proportional to the activity of Arginase II. Further: in the data most compounds retested in dose-response had high values. The format is functional. To be noted: 33.3 µM.

For assay [6], the target named is T3, Proteasome subunit beta (Trypanosoma cruzi) (UniProt O96673).
T3 sequence (whole entry): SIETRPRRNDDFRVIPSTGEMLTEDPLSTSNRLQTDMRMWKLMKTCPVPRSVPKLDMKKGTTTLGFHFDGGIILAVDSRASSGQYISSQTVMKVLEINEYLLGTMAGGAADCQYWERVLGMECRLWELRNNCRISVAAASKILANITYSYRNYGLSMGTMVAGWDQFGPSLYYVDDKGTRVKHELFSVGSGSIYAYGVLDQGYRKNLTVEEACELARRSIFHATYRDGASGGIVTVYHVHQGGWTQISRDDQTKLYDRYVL
The assay can be described thus: Trypanosoma cruzi proteasome chymotrypsin-like activity (TcProtChymo) assay. Further: in the data most compounds retested in dose-response had high values. In kind it is functional. The note with it: 9.37 µM.

The species named for the next assay is Homo sapiens. As to the kind of experiment: To identify inhibition of the IFN signalling (Jak-Stat) pathway via expression of an eGFP reporter gene under the control of an IFN-stimulated response element (ISRE) containing MxA promoter. The format is functional. The note with it: 30 µM. In general terms: In a reporter assay the amount or activity of a reporter protein is the signal.

The target of assay [7] is T4, Tyrosyl-tRNA synthetase, putative (Trypanosoma cruzi (strain CL Brener)) (UniProt Q4DSP6).
T4 sequence (whole entry): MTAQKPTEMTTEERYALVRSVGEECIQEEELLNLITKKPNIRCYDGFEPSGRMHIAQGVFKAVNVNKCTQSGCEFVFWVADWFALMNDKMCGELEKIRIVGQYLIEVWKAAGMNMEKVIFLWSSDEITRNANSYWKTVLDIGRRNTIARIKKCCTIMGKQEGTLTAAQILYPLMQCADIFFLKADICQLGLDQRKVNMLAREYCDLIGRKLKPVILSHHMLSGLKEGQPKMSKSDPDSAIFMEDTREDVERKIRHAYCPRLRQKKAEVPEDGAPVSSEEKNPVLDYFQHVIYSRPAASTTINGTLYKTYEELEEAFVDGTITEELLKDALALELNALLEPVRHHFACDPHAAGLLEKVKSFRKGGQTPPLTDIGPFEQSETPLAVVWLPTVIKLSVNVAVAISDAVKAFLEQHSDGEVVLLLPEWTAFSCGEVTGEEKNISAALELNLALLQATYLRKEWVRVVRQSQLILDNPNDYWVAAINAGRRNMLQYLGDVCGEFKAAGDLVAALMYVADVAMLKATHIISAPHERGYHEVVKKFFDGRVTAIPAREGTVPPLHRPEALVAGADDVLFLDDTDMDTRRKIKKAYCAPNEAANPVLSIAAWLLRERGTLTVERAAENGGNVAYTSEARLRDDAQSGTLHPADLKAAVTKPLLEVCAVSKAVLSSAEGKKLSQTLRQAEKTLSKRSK
The assay can be described thus: Trypanosoma cruzi tyrosyl tRNA synthetase (TcYRS) _High Tyrosine SOP. Further: in the data most compounds retested in dose-response had high values. The format is functional. To be noted: 30 µM.

Assay [8] has as its target T4, Tyrosyl-tRNA synthetase, putative (Trypanosoma cruzi (strain CL Brener)). As to the kind of experiment: Trypanosoma cruzi tyrosyl tRNA synthetase (TcYRS) SOP. In kind it is functional. The note with it: 30 µM.
Assay [9] deals with Chromo domain-containing protein 1 (Saccharomyces cerevisiae (strain ATCC 204508 / S288c) (Baker's yeast)) (UniProt P32657). As to the kind of experiment: ScCHD-1 Enzyme Inhibition Assay. Further: in the data most compounds retested in dose-response had high values. The format is functional. The note with it: 30 µM.
Chromo domain-containing protein 1 (Saccharomyces cerevisiae (strain ATCC 204508 / S288c) (Baker's yeast)), sequence (P32657 whole entry, the tested form may be a part): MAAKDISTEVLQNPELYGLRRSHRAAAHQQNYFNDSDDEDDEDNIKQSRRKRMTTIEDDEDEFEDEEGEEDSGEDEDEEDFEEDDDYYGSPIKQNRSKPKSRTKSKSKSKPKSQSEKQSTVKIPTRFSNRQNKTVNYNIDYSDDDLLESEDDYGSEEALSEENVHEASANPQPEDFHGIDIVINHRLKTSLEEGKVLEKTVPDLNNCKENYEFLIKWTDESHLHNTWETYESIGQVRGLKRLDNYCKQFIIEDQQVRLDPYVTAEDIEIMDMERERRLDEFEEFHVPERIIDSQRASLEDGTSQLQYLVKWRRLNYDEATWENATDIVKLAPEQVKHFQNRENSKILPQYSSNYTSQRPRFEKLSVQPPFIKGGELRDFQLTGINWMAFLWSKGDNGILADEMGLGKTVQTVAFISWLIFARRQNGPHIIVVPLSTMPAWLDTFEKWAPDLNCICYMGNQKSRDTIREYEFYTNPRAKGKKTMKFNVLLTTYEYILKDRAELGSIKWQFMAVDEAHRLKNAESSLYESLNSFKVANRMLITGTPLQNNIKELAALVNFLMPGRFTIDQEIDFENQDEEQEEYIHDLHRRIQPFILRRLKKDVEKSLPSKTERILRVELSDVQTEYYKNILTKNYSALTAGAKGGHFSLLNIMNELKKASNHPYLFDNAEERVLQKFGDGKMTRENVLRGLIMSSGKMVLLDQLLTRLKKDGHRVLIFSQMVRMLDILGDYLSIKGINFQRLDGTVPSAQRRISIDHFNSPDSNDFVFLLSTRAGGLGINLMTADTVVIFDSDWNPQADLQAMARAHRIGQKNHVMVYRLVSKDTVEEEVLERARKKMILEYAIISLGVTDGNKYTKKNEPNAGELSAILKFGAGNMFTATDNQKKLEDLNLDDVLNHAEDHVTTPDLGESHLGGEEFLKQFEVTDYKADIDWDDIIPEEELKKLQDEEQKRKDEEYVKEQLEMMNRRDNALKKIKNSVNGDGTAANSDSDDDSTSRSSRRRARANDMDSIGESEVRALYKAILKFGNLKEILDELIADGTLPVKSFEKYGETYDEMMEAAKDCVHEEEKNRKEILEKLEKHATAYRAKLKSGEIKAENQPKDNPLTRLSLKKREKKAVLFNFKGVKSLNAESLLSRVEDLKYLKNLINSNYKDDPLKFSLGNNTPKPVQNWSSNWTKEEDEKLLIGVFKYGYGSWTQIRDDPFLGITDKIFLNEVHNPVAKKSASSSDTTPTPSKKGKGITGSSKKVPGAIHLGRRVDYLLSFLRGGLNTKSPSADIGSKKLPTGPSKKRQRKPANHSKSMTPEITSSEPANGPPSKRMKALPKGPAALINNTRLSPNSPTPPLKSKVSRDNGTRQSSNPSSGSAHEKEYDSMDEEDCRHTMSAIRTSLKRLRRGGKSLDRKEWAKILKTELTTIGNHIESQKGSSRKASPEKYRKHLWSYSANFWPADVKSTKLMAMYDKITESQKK

Sialic acid-binding Ig-like lectin 9 (Homo sapiens), sequence (Q9Y336 whole entry): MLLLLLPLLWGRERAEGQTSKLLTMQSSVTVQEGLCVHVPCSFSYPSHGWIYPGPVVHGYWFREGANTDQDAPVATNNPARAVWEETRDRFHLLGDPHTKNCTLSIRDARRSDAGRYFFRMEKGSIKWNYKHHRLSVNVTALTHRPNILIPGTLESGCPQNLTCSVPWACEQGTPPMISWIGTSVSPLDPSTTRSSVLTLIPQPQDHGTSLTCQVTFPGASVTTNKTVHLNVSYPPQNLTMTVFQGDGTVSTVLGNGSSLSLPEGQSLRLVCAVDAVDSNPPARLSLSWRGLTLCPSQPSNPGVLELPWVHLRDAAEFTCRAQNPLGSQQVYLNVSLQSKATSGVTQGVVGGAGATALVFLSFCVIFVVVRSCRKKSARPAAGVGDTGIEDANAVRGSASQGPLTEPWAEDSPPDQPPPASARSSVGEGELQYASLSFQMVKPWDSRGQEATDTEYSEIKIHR
Protein translocase subunit SecA (Escherichia coli (strain K12)), sequence (P10408 whole entry): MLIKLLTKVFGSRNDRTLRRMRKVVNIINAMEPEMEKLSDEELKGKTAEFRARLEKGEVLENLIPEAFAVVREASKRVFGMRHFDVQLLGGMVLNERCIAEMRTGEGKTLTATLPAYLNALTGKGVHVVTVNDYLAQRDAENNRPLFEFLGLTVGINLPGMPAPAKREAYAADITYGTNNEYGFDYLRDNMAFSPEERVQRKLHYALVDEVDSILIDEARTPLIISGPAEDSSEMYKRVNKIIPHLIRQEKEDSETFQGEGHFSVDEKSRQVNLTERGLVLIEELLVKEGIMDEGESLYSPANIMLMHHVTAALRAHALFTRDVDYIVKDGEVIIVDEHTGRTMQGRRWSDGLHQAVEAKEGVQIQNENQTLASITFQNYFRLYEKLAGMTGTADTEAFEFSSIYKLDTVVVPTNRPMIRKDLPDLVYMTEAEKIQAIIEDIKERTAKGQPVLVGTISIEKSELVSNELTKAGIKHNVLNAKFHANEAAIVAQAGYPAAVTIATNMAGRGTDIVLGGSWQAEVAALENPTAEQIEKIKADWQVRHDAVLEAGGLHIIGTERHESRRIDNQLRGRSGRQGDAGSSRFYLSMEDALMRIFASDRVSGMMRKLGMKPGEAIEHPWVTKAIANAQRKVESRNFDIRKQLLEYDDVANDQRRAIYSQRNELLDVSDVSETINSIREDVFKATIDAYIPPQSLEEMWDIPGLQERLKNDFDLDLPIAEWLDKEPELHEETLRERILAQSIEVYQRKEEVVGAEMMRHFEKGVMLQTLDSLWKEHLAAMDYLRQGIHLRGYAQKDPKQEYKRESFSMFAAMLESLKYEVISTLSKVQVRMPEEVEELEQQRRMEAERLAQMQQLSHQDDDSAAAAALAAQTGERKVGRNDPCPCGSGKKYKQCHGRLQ

For the compound `COC(=O)c1sccc1S(=O)(=O)NCC1(O)CCOc2ccccc21` (stereo not given), the Percent Effect is -3.54% in assay [1]; 0% in assay [2]; 5.9% in [3]; -3.21% in [4]; -3.72% in the assay with Trypanosoma cruzi; 1.82% in [5]. Moreover, the Percent Effect is 1.77% in assay [6]; 4.11% in the assay filed under Homo sapiens; 0% in [7]; 7.5% in assay [8]; -4.1% in assay [9].

Turning to `Cc1nc(C)n(CC2CCCN(Cc3nnc(C(C)(C)C)o3)C2)n1` (stereo not given), the Percent Effect in [1] was -3.5%; in [2], 10.5%; in assay [3], 5.56%; in [4], -2.35%; with Trypanosoma cruzi, 5.55%; in assay [5], 0%. In addition, the Percent Effect is 7.77% in assay [6]; -1.74% in the assay filed under Homo sapiens; 2.13% in [7]; 5.2% in assay [8]; -3.94% in assay [9].

Regarding `CC(C)(NCC(=O)NCCC#N)c1ccc2c(c1)OCCO2`, the Percent Effect in [1] is -3.57%; in assay [2], 27%; in [3], -8.79%; in assay [4], 1.26%; in the assay on Trypanosoma cruzi, 3.49%; in assay [5], -8.42%. Moreover, the Percent Effect in assay [6] is 17.3%; in the assay listed under Homo sapiens, 3.81%; in assay [7], 4.43%; in assay [8], 23.5%; in assay [9] it was -9.99%.

With `O=C(NC1CC1)[C@@H]1CCO[C@@H]2CCN(C3CCOCC3)C[C@@H]21`, the Percent Effect in assay [1] was 1.01%; in assay [2], 2.6%; in assay [3] it was -0.255%; in [4], 5.79%; in the assay with Trypanosoma cruzi, 6.98%; in assay [5], -13.8%. The Percent Effect was 3.49% in assay [6]; -21.6% in the assay listed under Homo sapiens; 1.07% in assay [7]; 1.24% in assay [8]; -7.95% in assay [9].

With `O=C(CSC1=NS(=O)(=O)c2cc(F)ccc2N1)c1ccc(Cl)cc1`, the Percent Effect in assay [1] is -1.43%; in assay [2], 0%; in assay [3] it was 2.41%; in assay [4], -0.28%; in the assay on Trypanosoma cruzi, -5.42%; in assay [5] it was 4.52%. For the same compound, the Percent Effect in assay [6] is 6.44%; in the assay filed under Homo sapiens, 11.1%; in assay [7], 4.23%; in assay [8], 11.5%; in assay [9] it was -7.8%.

Regarding `CC(C)NC(=O)N1CCc2ncc(CN3CCOCC3)n2CC1`, the Percent Effect in [1] is 1.23%; in [2], 0%; in assay [3], 6.6%; in [4] it was 1.59%; in the assay on Trypanosoma cruzi, -4.2%; in assay [5] it was 0.319%. In addition, the Percent Effect in assay [6] is 14%; in the assay listed under Homo sapiens it was 4.62%; in assay [7] it was 3.24%; in assay [8] it was 7.69%; in [9], 1.69%.

On to `CCC(CNC(=O)c1cc(OC)ccc1Br)N1CCc2ccccc2C1` (stereo not given), for which the Percent Effect in assay [1] is 0.461%; in assay [2], 0%; in assay [3], 3.64%; in assay [4], 9.31%; in the assay with Trypanosoma cruzi it was -7.14%; in [5] it was -4.29%. Also, the Percent Effect is 20.3% in [6]; 11.2% in the assay filed under Homo sapiens; -0.529% in assay [7]; -2.44% in assay [8]; -4.45% in [9].

For the compound `COc1ccc(-c2nccnc2C2CCN(C(C)=O)CC2)cc1`, the Percent Effect in assay [1] is -3.54%; in assay [2], 25.7%; in assay [3], -4.6%; in assay [4], -7.08%; with Trypanosoma cruzi it was 0.395%; in [5], -3.48%. In addition, the Percent Effect in assay [6] is 11.7%; in the assay listed under Homo sapiens it was 8.34%; in [7], 1.07%; in [8], 9.09%; in assay [9], -9.8%.

Regarding `COc1ccc(C(CNC(=O)Nc2cn[nH]c2)N2CCOCC2)cc1` (stereo not given), the Percent Effect in [1] was -3.98%; in assay [2], 7.79%; in assay [3] it was 3.92%; in assay [4], 0.747%; in the assay with Trypanosoma cruzi, 4.8%; in assay [5] it was 1.05%. The Percent Effect in assay [6] was 15%; in the assay listed under Homo sapiens, -2.67%; in [7] it was 10.5%; in [8], 25.9%; in [9] it was -20.4%.

Consider `c1cnc(N2CCOC3(CCN(CC4CCCCC4)CC3)C2)nc1`, for which the Percent Effect in assay [1] was 0.617%; in assay [2], 13.3%; in assay [3], 14.1%; in assay [4] it was -0.802%; in the assay with Trypanosoma cruzi, -5.12%; in assay [5], -2.1%. Further, the Percent Effect is 14.7% in assay [6]; 10.1% in the assay filed under Homo sapiens; 5.32% in assay [7]; 11.5% in [8]; -3.47% in [9].

For the origin of these results see ChEMBL document CHEMBL3988442, “University of Dundee, Small-Polar-MMV Screening Library” (2021).
